From PubChem BioAssay AID504900 (The Scripps Research Institute Molecular Screening Center, 2011)
Some of the results follow. Calls of active or inactive are those of the source. No stated cut-off is given here; in the data, active means inhibition above about 32%; inactive means the rest.

molecular target: Mu-type opioid receptor (Homo sapiens) + Delta-type opioid receptor (Homo sapiens) (UniProt P35372+P41143); experiment: OPRM1-OPRD1 heterodimer inverse agonism – cell-based, luminescence, confirmation (AID 504900); conditions: cells expressing OPRM1/OPRD1 heterodimer, at 9.3 µM, hits give high values;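 further: 0% = cells with DMSO and 100% = wells lacking cells with DMSO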
Sequence (P35372 whole entry, looked up): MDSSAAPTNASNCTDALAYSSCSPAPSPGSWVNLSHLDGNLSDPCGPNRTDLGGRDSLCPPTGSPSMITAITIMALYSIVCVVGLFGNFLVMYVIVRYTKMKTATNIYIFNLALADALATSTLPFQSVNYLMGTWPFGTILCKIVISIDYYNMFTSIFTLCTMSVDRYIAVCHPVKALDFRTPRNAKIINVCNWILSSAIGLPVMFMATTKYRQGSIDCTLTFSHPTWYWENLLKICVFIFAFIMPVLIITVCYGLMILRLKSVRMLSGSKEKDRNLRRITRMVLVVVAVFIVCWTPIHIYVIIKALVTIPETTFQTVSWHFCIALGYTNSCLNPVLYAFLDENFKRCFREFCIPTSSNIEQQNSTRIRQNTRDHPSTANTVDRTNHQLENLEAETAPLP
Sequence (P41143 whole entry, looked up): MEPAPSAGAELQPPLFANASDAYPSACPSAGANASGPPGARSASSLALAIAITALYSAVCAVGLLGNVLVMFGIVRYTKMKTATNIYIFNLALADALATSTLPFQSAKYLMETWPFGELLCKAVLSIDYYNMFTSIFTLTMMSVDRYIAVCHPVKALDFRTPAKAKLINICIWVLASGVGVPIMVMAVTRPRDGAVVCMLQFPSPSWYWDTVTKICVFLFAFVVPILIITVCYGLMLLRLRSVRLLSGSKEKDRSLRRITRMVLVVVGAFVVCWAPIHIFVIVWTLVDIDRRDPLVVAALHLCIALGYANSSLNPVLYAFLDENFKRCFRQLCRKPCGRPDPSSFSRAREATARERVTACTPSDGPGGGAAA

inhibition, inactive:
N#CC1=C(N)C(C#N)(C#N)[C@H](c2ccsc2)[C@H]2COCC=C12 -0.3%, C=CCn1c(N)c(C(=O)OCC(C)C)c2nc3ccccc3nc21 14.8%, CCCCC(=O)NNC(=S)NC(=O)C(c1ccccc1)c1ccccc1 -427%, CN(c1ccccc1)S(=O)(=O)c1ccc(NC(=O)COc2ccccc2)cc1 -21.8%, Cc1ccc2c(c1)C(O)(CC(=O)c1cccnc1)C(=O)N2 (stereo unspecified) 22.7%, CN(C)/C=C1/Nc2ccccc2C1=O -27.4%
